Shiga toxin inh – inhibitors of Shiga toxin in Vero cells; actives 9.2% (n = 290,000); Vero cells, Shiga toxin protein synthesis inhibition reporter; AID 2315; inhibition, % at 38.7 µM; in the data active = inhibition mostly above about 28%, no sharp cut-off; inactive = mostly below about 43%; also: 0% is about no effect
Cycloheximide cs – counter-screen hit for Shiga toxin inhibitors, cycloheximide. actives 12% (n = 300,000). AID 2314. max response, %. cell reporter, cycloheximide protein synthesis inhibition counterscreen; in the data active = max response mostly above about 13%, no sharp cut-off; inactive = mostly below about 14%; also: read at 38.3 µM for the half of the compounds with a filed dose; 0% is about no effect
Pf growth 96h – P. falciparum growth inhibition at 96 hour, primary screen for plastid delayed-death inhibitors; AID 504834; Potency, µM (series often up to 28.7 µM), inactives show at the highest dose activity change, negative = inhibition, actives largely listed as inhibitors; actives 6.9% (n = 320,000); P. falciparum luciferase reporter growth, 96 h; also: potency is read from the fitted curve at half-maximal effect; % is scaled to controls: 0 for no effect and ±100 for the full control effect
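96 h incubation, 37 C, 5% CO2, of luciferase-reporter P. falciparum-infected RBCs (2% hematocrit, 0.05% parasitemia final) with test compounds; endpoint luminescence.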
Pf growth 48h – inhibits P. falciparum growth in the first generation, 48 h. P. falciparum luciferase growth in erythrocytes, 48 h. actives 5.9% (n = 310,000). AID 504832. Potency, µM (series often up to 28.7 µM), for the others: top-dose activity change, negative = inhibition, most hits filed as inhibitors; also: potency is read from the fitted curve at half-maximal effect; % is scaled to controls: 0 for no effect and ±100 for the full control effect
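Erythrocytes infected with P. falciparum carrying an integrated firefly luciferase reporter (2% hematocrit, 0.1% parasitemia final) were exposed to compounds in RPMI 1640 with 0.5% Albumax at 37 C, 5% CO2. Growth inhibition was scored as reduced luminescence.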
Giardia FBPA inh – blocks Giardia fructose-bisphosphate aldolase activity; purified Giardia FBPA; Potency, µM (series often up to 59.6 µM), for inactives: top-dose activity, negative = inhibition, actives largely listed as inhibitors; actives 0.71% (n = 290,000); also: potency is read from the fitted curve at half-maximal effect; % is scaled to controls: 0 for no effect and ±100 for the full control effect; nearly all actives have a fitted effect of over 55% in size
Target sequence (A8B2U2 whole entry, looked up): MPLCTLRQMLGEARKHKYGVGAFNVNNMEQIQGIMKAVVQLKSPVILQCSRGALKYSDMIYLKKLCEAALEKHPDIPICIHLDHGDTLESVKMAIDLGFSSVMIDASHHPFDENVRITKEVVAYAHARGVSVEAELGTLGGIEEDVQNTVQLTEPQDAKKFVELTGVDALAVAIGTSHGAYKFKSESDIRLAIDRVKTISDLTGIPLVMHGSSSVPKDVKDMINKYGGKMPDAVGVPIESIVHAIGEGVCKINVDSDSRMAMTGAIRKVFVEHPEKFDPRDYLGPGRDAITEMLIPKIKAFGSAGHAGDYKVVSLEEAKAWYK
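Giardia FBPA (40 nM reagent) was preincubated 10 min at RT with compound (up to 57.5 uM final), then substrate plus GAPDH/TPI/NAD/arsenate coupling system with diaphorase/resazurin was added; resorufin fluorescence (525/598 nm) was read after 20 min.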
NS1 inh – blocks influenza NS1 protein function | Potency, µM (series often up to 46.1 µM), without a hit: top-dose activity, positive = more growth | actives 0.4% (n = 270,000); calls by dose curve; also: potency is read from the fitted curve at half-maximal effect; actives are rising curves; nearly all actives have a fitted effect of over 50% in size
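Growth recovery, yeast-based: influenza A NS1 expressed in S. cerevisiae causes slow growth, and suppressors are detected by OD600. The parent strain without NS1 is used as positive control.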
An asterisk follows results filed as active; ? = inconclusive; nt = no result given; [ ] = dose if it differs, or a comment. Shown are actives, neighbours in structure and some others; about 21% of the full set was active somewhere. Unless noted, calls follow the shape of the dose curve; as a rule, active = well fitted curve in the direction sought with a large enough effect; inconclusive = small, poorly fitted or top-dose-only effect, or another doubt; inactive = no such curve, though single readings can be large; an effect the other way counts as inactive or inconclusive.

SMILES | Shiga toxin inh | Cycloheximide cs | Pf growth 96h | Pf growth 48h | Giardia FBPA inh | NS1 inh
COc1ccc(S(=O)(=O)N/N=C/c2ccc(OCCN3CCOCC3)c(OC)c2)cc1 | 34.3 | 20.1* | -1.2% | 29.0% | 0.6% | 5.8%
CCCN(CC(=O)Nc1ccccc1C)C(=O)c1cc(C)oc1C | nt | nt | -7.9% | -20.4% | nt | nt
CCC(C)(C)n1nnnc1C(c1ccc(C)cc1)N1CCN(Cc2ccc3c(c2)OCO3)CC1 (stereo unspecified) | -3.4 | -3.9 | ? | 14.7µM* | 1.9% | 2.9%
CCCCCCC(=O)N(O)C1CC(=O)N(c2ccc(F)cc2)C1=O (stereo unspecified) | 7.9 | 8.1 | 9.28µM* | 4.65µM* | -11.7% | -84.3%
COc1ccccc1CNC(=O)COc1ccc(S(=O)(=O)N2CCCC2)cc1 | 4.1 | -3.3 | -28.0% | 13.1µM* | 7.6% | 2.8%
Cn1cc(C(=O)N2CCN(c3cccc(Cl)c3)CC2)c(=O)c2cc(S(=O)(=O)N3CCOCC3)ccc21 | -3.1 | -1.1 | 11.7µM* | -14.4% | 10.6% | -5.0%
Fc1ccc(-n2cc(CNCCc3ccccn3)c(-c3ccccc3Cl)n2)cc1 | -4.3 | -2.1 | 22.9% | 8.28µM* | 3.9% | 7.1%
CC(C)c1ccccc1NS(=O)(=O)c1cccs1 | -6.2 | -1.4 | 37.9% | -12.8% | -16.6% | -0.6%
Cc1ccc(NC(=O)c2cccc(S(=O)(=O)N3CCN(c4ccc(F)cc4)CC3)c2)nc1 | 18.1 | 17.6 | ? | ? | nt | 19.8%
Cc1ccc(-c2nnc(N3CCC(C)CC3)c3ccccc23)cc1 | 16.3 | 10.2 | ? | ? | 2.6% | nt
COC(=O)c1ccc(C(NC(=O)OCc2ccccc2)/C(F)=C/[C@@H](C)C(=O)Nc2ccc(OC)cc2)cc1 (stereo partly specified) | nt | nt | nt | nt | -3.1% | nt
Cc1ccccc1NC(=O)/C(C#N)=C\c1cccnc1 | -3.2 | -1.6 | 14.7% | 5.5% | -0.3% | 17.6%
CCN1CCCC1CNC(=O)CCNC(=O)c1cc(OC)c(OC)c(OC)c1 (stereo unspecified) | -22.6 | 1.8 | 2.62µM* | -21.2% | -8.9% | -4.2%
C=CCOc1cccc(C2C(C(=O)c3ccco3)=C(O)C(=O)N2Cc2ccncc2)c1 (stereo unspecified) | 40.2* | 29.2* | 57.5% | 17.3% | -18.8% | -5.3%
COc1cccc(NC(=O)CSc2nc3c(sc4ccccc43)c(=O)n2CCCN2CCCC2)c1 | 39.4* | 16.3* | 19.7% | 10.4µM* | -13.6% | 24.7%
CCN(CC)C(=O)C1CCCN(Cc2nc(-c3cccs3)no2)C1 (stereo unspecified) | -5.0 | -1.6 | 7.8% | 11.4% | -0.9% | -1.4%
COc1ccc(CCNc2nc3ccccc3n3nnnc23)cc1OC | 14.0 | 11.2 | 7.0% | nt | 0.6% | -12.2%
COc1ccc(-c2nc3cnc(Oc4ccccc4)nc3n(C3CC3)c2=O)cc1 | nt | nt | nt | nt | -6.1% | nt
CC(C)c1nc(SCC(=O)NCc2ccccc2)n[nH]1 | 0.9 | -3.7 | ? | -2.0% | 4.4% | 4.3%
COc1ccc(/C=N/NC(=O)c2ccccc2O)cc1CN1CCOCC1 | 39.6 | 6.7 | 6.7% | 0.4% | 1.3% | 0.1%
Cc1cccc2[nH]c(-c3ccc(NC(=O)c4ccco4)cc3)nc12 | 125.9* | 31.9* | 0.415µM* | -45.4% | 6.6% | -13.7%
CSCC[C@H](NC(=O)[C@H](CC(C)C)NC(=O)CNC(=O)[C@H](Cc1ccc(O)cc1)NC(=O)[C@H](Cc1ccccc1)NC(=O)[C@H](CCCCN)NC(=O)[C@H](CC(N)=O)NC(=O)[C@@H]1CCCN1C(=O)[C@H](CC(=O)O)NC(=O)[C@H](C)NC(=O)[C@@H]1CCC(=O)N1)C(N)=O | -8.5 | 11.0 | nt | nt | 0.6% | nt
COc1ccccc1OC[C@H](O)CO | -1.9 | -3.9 | 39.6% | 34.1% | 8.8% | 9.9%
COc1ccc(CNC(=O)CC2C(=O)NCCN2CC(C)(C)C)c(OC)c1 (stereo unspecified) | -4.0 | -3.1 | 10.4µM* | -7.7% | -12.1% | 6.7%
Cc1ccc(C(=O)NNC(=O)/C=C\C(=O)O)cc1 | 70.0* | 41.8* | 24.6% | 0.0% | -9.1% | -3.2%
O=C(Cc1ccc(Br)cc1)NC1CCCCC1 | 19.9 | 22.5* | 69.1% | nt | -1.3% | -9.8%
Cc1ccccc1CSCc1nc(N)nc(Nc2ccccc2C)n1 | 84.8* | 48.6* | -18.1% | 21.3% | 1.5% | nt
c1ccc(-c2csc(Nc3ccccn3)n2)cc1 | 81.6* | 59.9* | 75.7% | 199.6% | 10.4% | -11.6%
Cc1nn(-c2ccccn2)c2c1-c1nc(N)ncc1CC2 | 49.3* | 36.3* | nt | 36.0% | 15.8µM* | -2.7%
Cc1ccc(O)c(NC(=O)c2noc3c2CCc2ccccc2-3)c1 | 87.4* | 42.6* | 9.28µM* | ? | 2.7% | nt

Assay outcomes (PubChem)
